In the library only some 17% were active in any assay of this set; here they are far more common.
ClpP mod: qHTS Assay for Activators of ClpP. ATP-dependent Clp protease proteolytic subunit (Bacillus subtilis (strain 168)), P80244. purified B. subtilis ClpP, FRET peptide cleavage, 20 min. Potency, µM (series often up to 57.5 µM), without a hit: top-dose activity change, negative = active. 340,000 compounds, 1.9% hits. AID 651965, 2013; active = well fitted falling curve with a large enough effect; inconclusive = small, poorly fitted or top-dose-only effect; inactive = no such curve, though single readings can be large or run the other way; also: the source files actives as falling curves though it sought activators and does not explain the sign; nearly all actives have a fitted effect of over 65% in size
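ClpP 10 microg/mL final, pH 8 Tris/KCl buffer with BSA, glycerol, Tween-20; compound pinned in; FRET-FV substrate; RT 20 min; Ex320/Em430; ΔFRET vs ADEP 5.8 microM, DMSO, no enzyme.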
TDP1 block: TDP1 (human) enzyme inhibition | Q9NUW8 | recombinant TDP1, AlphaScreen DNA substrate cleavage | Potency, µM (doses to about 130 µM), for inactives: at the highest dose activity change, negative = inhibition, hits mostly inhibitors | 350,000 compounds, 0.28% hits | AID 485290; also: % is scaled to controls: 0 for no effect and ±100 for the full control effect; nearly all actives have a fitted effect of over 40% in size
Target sequence (Q9NUW8 whole entry, looked up): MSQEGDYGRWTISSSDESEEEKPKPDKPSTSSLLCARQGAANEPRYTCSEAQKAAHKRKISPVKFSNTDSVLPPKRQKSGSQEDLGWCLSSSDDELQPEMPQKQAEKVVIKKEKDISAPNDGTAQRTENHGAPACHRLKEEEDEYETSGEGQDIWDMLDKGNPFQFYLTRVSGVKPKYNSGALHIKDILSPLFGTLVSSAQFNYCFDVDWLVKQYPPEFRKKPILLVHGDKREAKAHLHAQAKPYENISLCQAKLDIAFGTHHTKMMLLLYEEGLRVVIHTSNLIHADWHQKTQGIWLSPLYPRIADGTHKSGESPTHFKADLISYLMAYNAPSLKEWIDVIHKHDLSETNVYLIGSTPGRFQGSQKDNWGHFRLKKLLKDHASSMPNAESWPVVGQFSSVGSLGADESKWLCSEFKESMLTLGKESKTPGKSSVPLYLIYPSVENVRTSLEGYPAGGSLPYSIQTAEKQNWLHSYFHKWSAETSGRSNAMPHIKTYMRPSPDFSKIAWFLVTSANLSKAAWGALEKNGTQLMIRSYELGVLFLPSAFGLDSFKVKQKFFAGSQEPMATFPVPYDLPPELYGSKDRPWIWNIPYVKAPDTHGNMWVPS
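Enzyme-compound mixtures sat 15 min at room temperature, followed by a 5 min reaction with 15 nM final substrate and 10 min with AlphaScreen beads. Recombinant human Tdp1 was used at 1 nM final.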
DT40 TDP1 CPT: growth inhibition of DT40 Tdp1-/-;hTDP1 cells with camptothecin (screen for TDP1 inhibitors); 420,000 compounds, 12% hits; Potency, µM (titrated, usually from 46.2 µM), inactives show at the top dose activity change, negative = growth inhibition, hits mostly inhibitors; chicken DT40 Tdp1-/-;hTDP1 cells + 20 nM CPT, ATP luminescence, 48 h; also: % is scaled to controls: 0 for no effect and ±100 for the full control effect; nearly all actives have a fitted effect of over 55% in size
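Cell growth measured by CellTiter-Glo luminescence after a minimum 48 h, 37 C compound exposure with 20 nM CPT in Tdp1-knockout DT40 cells stably expressing hTDP1, seeded 400/well; qHTS titration format.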
DT40 TDP1 no CPT: qHTS for Inhibitors of human tyrosyl-DNA phosphodiesterase 1 (TDP1): qHTS in cells in absence of CPT | 420,000 compounds, 15% hits | Potency, µM (top dose mostly 46.2 µM), for the others: at the top dose activity change, negative = growth inhibition, hits mostly inhibitors | DT40 Tdp1-/- hTDP1 cells, no CPT, ATP luminescence, 48 h; also: % is scaled to controls: 0 for no effect and ±100 for the full control effect; nearly all actives have a fitted effect of over 55% in size
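Compound effects on proliferation are scored in DT40 Tdp1-/-;hTDP1 cells in the absence of CPT. ATP levels (CellTiter-Glo luminescence) are recorded after a ≥48 hr, 37 °C incubation.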
Starred values were filed as active, the others as inactive; ? = inconclusive; . = no result given; [ ] = remark or other dose. Unless noted, calls follow the shape of the dose curve; as a rule, active = well fitted curve in the direction sought with a large enough effect; inconclusive = small, poorly fitted or top-dose-only effect, or another doubt; inactive = no such curve, though single readings can be large; an effect the other way counts as inactive or inconclusive. Potency is read from the fitted curve at half-maximal effect.

SMILES | ClpP mod | TDP1 block | DT40 TDP1 CPT | DT40 TDP1 no CPT
Oc1ccc(Cl)cc1CNCc1ccc(F)c(F)c1 | 0% | -3% | ? | -23%
Cc1cc(C)n(CCNC(=O)[C@H]2O[C@@H](n3ccc(=O)[nH]c3=O)[C@H](O)[C@@H]2O)n1 | -3% | . | 0% | 0%
COc1ccc(NC(=O)C2(C)CCN2Cc2ccc(OC(F)(F)F)cc2)cc1OC (stereo unspecified) | 1% | . | 23µM* | ?
Oc1ccc(Cl)cc1-c1cc(-c2ccco2)[nH]n1 | ? | 5% | 9.2µM* | 18µM*
Cc1nn(C)cc1CN(C)C(=O)C1CCC(=O)N(CCc2cccc(F)c2)C1 (stereo unspecified) | -3% | . | -25% | 6%
CC(C)NC(=S)N/N=C/C1=CCC2CC1C2(C)C (stereo unspecified) | -1% | 5% | ? | ?
O=C(NCCc1ccc(Cl)cc1)c1ccc(CS(=O)(=O)Cc2ccccc2F)o1 | 1% | -1% | ? | 21µM*
C[C@@]12C(=O)Nc3ccc(F)cc3C(=O)N1[C@H]1c3cc(Br)ccc3OC[C@@H]1[C@@H]2c1ccccc1 | -21% | 0% | ? | 23µM*
C[C@@H]1CN([C@@H](C)CO)C(=O)CCCn2nncc2CO[C@H]1CN(C)S(=O)(=O)c1ccc(-c2ccccc2)cc1 | 1% | . | ? | -54%
COCCNC(=O)C1CCCN(C(=O)c2ccc3ccccc3n2)CC1 (stereo unspecified) | -2% | . | -7% | -3%
Cc1cccc(C)c1NC(=O)CN(c1ccccn1)S(=O)(=O)c1ccc(F)cc1 | . | 2% | -8% | -26%
COc1ccc(CN2CCN(Cc3c[nH]c4ccccc34)CC2)c(OC)c1 | -6% | . | -83% | 0.29µM*
CCN(CC(=O)Nc1ccc(OC)cc1)C(=O)c1cc(-c2cccs2)nn1-c1ccccc1 | -3% | -5% | ? | 16µM*
COc1cccc(-c2cnc(C(O)c3ccc(Cl)c(F)c3)[nH]2)c1 (stereo unspecified) | 2% | . | 15µM* | ?
CCOC(=O)c1sc(NC(=O)c2ccccc2OC)nc1C | -7% | 3% | 8.2µM* | ?
O=C1CC2(CCCCC2)CC(=O)N1CCc1ccccc1 | . | . | -29% | -27%
COc1ccc(NC(=O)CC2C(=O)N(C)C(=S)N2CCc2ccc(F)cc2)cc1 (stereo unspecified) | -2% | 4% | ? | ?
C=CCN1C(=O)NC(c2ccc(OC)cc2)(C(F)(F)F)S/C1=C(\C#N)c1nnc(N2CCOCC2)n1-c1ccccc1 (stereo unspecified) | 1% | 2% | 13% | -10%
N#Cc1cc2c(nc1SCc1ccccc1)CCCCC2 | -6% | . | 18µM* | 21µM*
CCOc1ccc(OCCC(=O)OCC(=O)NC2CCCC2)cc1 | 1% | -2% | -8% | -13%
Cc1ccc(N2CC(C(=O)N3CCC4(CC3)CC(=O)c3ccccc3O4)CC2=O)cc1 (stereo unspecified) | 1% | 1% | ? | 23µM*
CCOc1ccccc1CNC(=O)Cn1c(-c2ccccc2)cc(C(C)=O)c1C | -1% | 4% | 13µM* | ?
CCOc1ccc(-c2nnc(SCC(=O)c3ccc(F)cc3)n2-c2ccccc2)cc1 | 0% | 8% | 13µM* | ?
O=C(NCc1ccccc1)Nc1cccn(Cc2ccc(F)cc2)c1=O | 32µM* | 8% | ? | ?
COc1ccc(C(=O)N/N=C/c2ccc(OC)c(CSc3ccccn3)c2)cc1 | -13% | 0% | -5% | -19%
SMILES | ClpP mod | TDP1 block | DT40 TDP1 CPT | DT40 TDP1 no CPT
CCC(C)NC(=O)c1ccc2nc(-c3ccc(OC)c(OC)c3)c(-c3ccc(OC)c(OC)c3)nc2c1 (stereo unspecified) | -3% | . | 15µM* | ?
C/C(=C\c1ccco1)CN1CCOc2ccc(CN3CCC(Oc4cccnc4)CC3)cc2C1 | . | . | 2%[9.04 µM] | -33%
O=C(CCc1nc2ccccc2c(=O)[nH]1)NCCN1C(=O)S/C(=C\c2ccccc2Cl)C1=O | -6% | . | ? | ?
Cc1ccc(CSC2=NCCN2C(=O)c2ccc([N+](=O)[O-])cc2)cc1 | 1% | 7% | -9% | -6%
COc1cc2ccccc2cc1C(=O)Nc1ccc2oc(-c3cccc(C)c3)nc2c1 | ? | 0%[12.3 µM] | ? | ?
O=C1C=C(c2ccccc2Oc2ccccc2)C[C@@H](c2ccc(F)cc2)C1 | -2% | . | ? | ?
CCc1c(C)nc2ncnn2c1N1CCC(C(=O)Nc2ccccc2)CC1 | 0% | 3% | ? | 16µM*
O=C(NCc1ccc2c(c1)OCO2)c1ccc2c(c1)N(Cc1cccc(Cl)c1)C(=O)c1ccccc1S2=O (stereo unspecified) | -1% | 2% | -22% | -29%
CCOC(=O)C1CCN(C(c2ccc(C)cc2)c2c(O)cc(C)n(CCOC)c2=O)CC1 (stereo unspecified) | 1% | 5% | 3% | 17%
CC1=NNC(=O)/C1=C\c1cn(-c2ccccc2)nc1-c1ccccc1 | . | 0% | 5.8µM* | 4.1µM*
COc1ccc(CN2C(=O)CNC2=S)cc1 | 1% | . | -7% | 8%
CN(C(=O)CC1C(=O)NCCN1Cc1ccccc1C(F)(F)F)C1CCOCC1 (stereo unspecified) | -21% | 1% | ? | 21µM*
COc1cccc(CN(C)C(=O)Cc2c[nH]c3ccccc23)c1OC | -3% | . | ? | 16µM*
COc1ccc(CNC(=O)c2cc3cccc(O)c3oc2=N)cc1 | 5% | 6% | ? | -24%
COc1ccc(CCNC(=O)CSc2nc3[nH]ncc3c(=O)n2-c2ccc(C)c(Cl)c2)cc1OC | 0% | 4% | -11% | -7%
C[C@@H]1CCC2[C@@H](C)[C@@H](O)O[C@@H]3O[C@@]4(C)CC[C@@H]1[C@@]23OO4 (stereo partly specified) | . | 6% | 0.041µM* | 0.094µM*
COc1ccc(OC)c(C(C[N+](=O)[O-])c2c(C)cc3ccccn23)c1 (stereo unspecified) | . | 1%[0.0935 µM] | 2.1µM* | 2.9µM*
COc1ccccc1CNC(=O)CCCc1nnc2n(C)c(=O)c3sccc3n12 | -11% | 3% | -5% | ?
CCN(CC)CCOc1ccc(C(O)(Cc2ccc(Cl)cc2)c2ccc(C)cc2)cc1 (stereo unspecified) | . | 10% | 3µM* | 4.7µM*
O=C(CCNc1cccc(F)c1)c1cc2ccccc2o1 | 0% | 6% | 16µM* | 15µM*
CC(=O)OC[C@@H]1O[C@H](CCO/N=C(\C)CCN2CCc3nc(-c4ccccc4)c(-c4ccccc4)cc3C2)C=C[C@@H]1OC(C)=O | . | -4%[21 µM] | . | .
COc1ccc(F)cc1C(=O)C1CCCN(C(=O)c2ccccc2N(C)C)C1 (stereo unspecified) | -3% | 5% | ? | 18µM*
CC(=O)Nc1ccc(C(=O)OCC(=O)N2CCN(C(=O)c3ccco3)CC2)cc1 | 0% | -2%[56.1 µM] | 3% | 23%
COc1ccc(CN(C(=O)c2cccs2)c2ccccc2C(=O)O)cc1 | 1% | 6% | -14% | -2%
CCOc1ccccc1NC(=O)c1nc(S(=O)(=O)Cc2ccccc2F)ncc1Cl | ? | . | 0.56µM* | ?
COc1cccc(CN(C)C(=O)c2cnn(-c3nccc(-c4ccc5c(c4)OCO5)n3)c2C)c1 | . | . | 1%[9.04 µM] | 0%
Cc1ccc(N2CCN(c3ncnc4onc(-c5ccc(F)cc5)c34)CC2)c(C)c1 | 0% | -1% | 0% | -2%
